Source: PubChem BioAssay
Hits are enriched below; roughly 19% of the tested compounds scored in any of these assays.
TDP1 cell CPT: qHTS for Inhibitors of human tyrosyl-DNA phosphodiesterase 1 (TDP1): qHTS in cells in presence of CPT. chicken DT40 Tdp1-/-;hTDP1 cells + 20 nM CPT, ATP luminescence, 48 h. Potency, µM (doses to about 46.2 µM), for inactives: at the highest dose activity change, negative = growth inhibition, hits mostly inhibitors. 12% of 420,000 active; also: potency is read from the fitted curve at half-maximal effect; nearly all actives have a fitted effect of over 55% in size
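Cell growth measured by CellTiter-Glo luminescence after a minimum 48 h, 37 C compound exposure with 20 nM CPT in Tdp1-knockout DT40 cells stably expressing hTDP1, seeded 400/well; qHTS titration format.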
HT1080-NT tox: qHTS for induction of synthetic lethality in tumor cells producing 2HG: qHTS for the HT-1080-NT fibrosarcoma cell line; HT-1080-NT fibrosarcoma viability, CellTiter-Glo ATP luminescence, 48 h; Potency, µM (series often up to 46.1 µM), for inactives: at the highest dose activity, negative = less viability, most hits filed as cytotoxic; 1.6% of 360,000 active; AID 686970, 2013;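 also: NT is the 2HG producing partner of a matched IDH1 knockdown line; potency is read from the fitted curve at half-maximal effect; 0% = DMSO-treated cells and -100% = media-only wells without cells; nearly all actives have a fitted effect of over 55% in size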
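Toxicity toward the 2HG-producing NT line was scored as %Activity, normalised to DMSO and no-cell wells, from CellTiter-Glo luminescence after 48 hours' treatment.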
IL1B secr inh: qHTS for Inhibitors of Inflammasome Signaling: IL-1-beta AlphaLISA Primary Screen | AID 743279, 2014 | activity change, % at 57.5 µM | THP-1 LPS/ATP IL-1B secretion, AlphaLISA, 16 h; active compounds read low | 4.7% of 360,000 active; in the data active = activity change below about -50%; inconclusive = mostly about -30% to -49%
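THP-1 cells pretreated 1 hr with compounds (up to 57.5 uM final), then stimulated with LPS (250 ng/mL final) plus ATP (1.25 mM final); secreted IL-1B measured by AlphaLISA after 16 hr, decreased signal indicating inhibition.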
HT1080 IDH1KD tx: qHTS for induction of synthetic lethality in tumor cells producing 2HG: qHTS for the HT-1080-IDH1KD cell line | HT-1080 IDH1 knockdown viability, ATP luminescence, 48 h | Potency, µM (highest dose often 46.1 µM), for the others: top-dose activity, negative = toxicity, hits mostly cytotoxic | 2% of 360,000 active | AID 686971, 2013;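 also: potency is read from the fitted curve at half-maximal effect; 0% = DMSO wells and -100% = cell-free medium wells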
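HT-1080-IDH1KD cells (IDH1 knocked down), 750/well in RPMI with 5% FBS, treated with compound 48 h at 37 degrees C. Viability by CellTiter-Glo luminescence, normalised to DMSO and no-cell wells; concentration-response curves classed.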
TDP1 cell noCPT: qHTS for Inhibitors of human tyrosyl-DNA phosphodiesterase 1 (TDP1): qHTS in cells in absence of CPT. DT40 Tdp1-/- hTDP1 cells, no CPT, ATP luminescence, 48 h. Potency, µM (series often up to 46.2 µM), for inactives: at the highest dose activity change, negative = growth inhibition, most hits filed as inhibitors. 15% of 420,000 active; also: potency is read from the fitted curve at half-maximal effect; nearly all actives have a fitted effect of over 55% in size
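No-CPT arm: Tdp1-/-;hTDP1 DT40 cells (400/well) plus compounds, incubated ≥48 hr at 37 °C. Readout CellTiter-Glo luminescence.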
* = called active by the depositor; ? = inconclusive; . = no result shown; [ ] = another dose, or the depositor's remark. Unless noted, calls follow the shape of the dose curve; as a rule, active = well fitted curve in the direction sought with a large enough effect; inconclusive = small, poorly fitted or top-dose-only effect, or another doubt; inactive = no such curve, though single readings can be large; an effect the other way counts as inactive or inconclusive. Unless noted, % is scaled to controls: 0 for no effect and ±100 for the full control effect.

SMILES	TDP1 cell CPT	HT1080-NT tox	IL1B secr inh	HT1080 IDH1KD tx	TDP1 cell noCPT
CCN(CC)S(=O)(=O)c1ccc2nc(NC(=O)c3cccnc3)sc2c1	20.6µM*	.	.	.	?
CC1=C(c2ccccc2)C=NNCC1=O	-10.9%	29.0%	20.3	7.3%	-10.6%
O=C(CSc1nc(-c2cccs2)cc(C(F)(F)F)n1)NCCCn1ccnc1	-10.8%	-1.9%	21.0	1.2%	-0.4%
C/C(=N\NC(=S)NCCc1ccccc1)c1ccc(Cl)cc1Cl	?	?	2.9	?	16.4µM*
O=C(NCc1ccc(F)c(F)c1)c1cccc2c(-c3cccnc3)coc12	?	-22.7%	-63.2*	?	?
NCCNC(=O)c1c(NC(=O)c2ccccc2)sc2c1CCCC2	?	-22.7%	-91.8*	?	?
COC(=O)[C@@H]1C[C@@H](NC(=O)c2cccc3c(C)c(C)[nH]c23)CN1Cc1cccc2ccccc12	5.5%[9.04 µM]	.	.	.	-24.1%
OC1CCCN(Cc2ccc3ccc4cccc5ccc2c3c45)C1 (configuration not stated)	?	?	-68.8*	?	20.6µM*
Cc1ccc(-c2csc3ncnc(NCCC(=O)O)c23)cc1	23.2%	0.3%	77.7	-7.2%	-9.3%
CS(=O)(=O)N(CCc1ccccc1)CC(=O)N1CCN(c2ccccc2)CC1	-25.0%	-8.9%	-3.8	-0.9%	-24.6%
Cc1ccc(C(=O)N2[C@@H]3CN(C)C(=O)[C@@]2(Cc2ccccc2)[C@H]2C(=O)N(C)C(=O)[C@@H]32)cc1	7.7%	11.5%	-2.6	15.4%	2.0%
COc1ccc2cc(C3CC=C(COC(C)=O)CN3S(=O)(=O)c3ccccc3[N+](=O)[O-])n(C(=O)OC(C)(C)C)c2c1 (configuration not stated)	?	-7.4%	-8.0	-14.7%	-9.2%
Cc1ccc(NC(=O)CCc2c(C)nc3nc(C)nn3c2C)c(Cl)c1	-6.3%	.	.	.	-17.4%
OCCN1CCN(CCOc2ccccc2-c2ccccc2)CC1	?	-13.9%	-26.3	-14.9%	?
CC1=CC(=O)c2ccccc2C1=O	8.2µM*	27.4%	21.1	4.8%	4.61µM*
COc1cccc(N(CC(=O)NCCSc2ccccn2)S(=O)(=O)c2ccccc2)c1	-20.1%	-0.7%	-59.0*	-5.2%	?
O=C(NCc1ccc(F)cc1)c1cc(S(=O)(=O)N2CCCCC2)ccc1Cl	2.0%	8.1%	9.3	-1.3%	17.4%
CCc1ccc(NC(=O)CSC2=Nc3ccccc3C3=NC(CC(=O)NCc4ccccc4)C(=O)N23)cc1 (configuration not stated)	-8.1%	.	.	.	-0.4%
C/C(=N\NC(=S)NC(C)C)c1ccc(Cl)s1	14.6µM*	-1.5%	-8.6	-18.2%	5.8µM*
CC1CCCC(C)N1C(=O)COC(=O)Cc1c[nH]c2ccccc12 (configuration not stated)	13.9%	-5.2%	9.4	-5.6%	-1.9%
CCN(CC)S(=O)(=O)c1cccc(C(=O)Nc2cc(C)nn2-c2ccccc2)c1	2.0%	-14.5%	21.7	2.3%	?
NC(=O)c1cc(Br)cc2c3c([nH]c12)CCCC3	18.4µM*	?	-80.6*	?	23.1µM*
CC(C)(O)C#Cc1ccc(N2C(c3ccsc3)=Cc3ccc(F)cc3C2c2c[nH]c3ccc(C#N)cc23)cc1 (configuration not stated)	5.17µM*	?	-17.5	23.1µM*	?
COc1ccc2[nH]cc(CCNc3ccnc(-c4ccc(N(C)C)cc4)n3)c2c1	1.03µM*	.	.	.	0.92µM*
O=C(Cn1ncc(Cl)c(Cl)c1=O)N1CCN(Cc2ccccc2)CC1	3.26µM*	?	-2.8	?	3.26µM*
SMILES	TDP1 cell CPT	HT1080-NT tox	IL1B secr inh	HT1080 IDH1KD tx	TDP1 cell noCPT
O=[N+]([O-])c1ccc(S(=O)(=O)Nc2nc3ccccc3nc2Nc2ccccc2)cc1	3.26µM*	5.9%	-73.0*	0.0%	2.91µM*
C=C1C(=O)OC2C1C(OC(=O)C(C)=CC)CC(=C)C1C(O)C3OC3(C)C21O (configuration not stated)	14.6µM*	-1.4%	-101.1*	14.6µM*	14.6µM*
Cc1cccc(CSCCNC(=O)C2CCN(S(=O)(=O)Cc3ccccc3)CC2)c1	-13.4%	.	.	.	-8.1%
COc1cc(C(=O)NC2CCCC2)c(Br)c(OC)c1OC	-20.4%	1.7%	8.0	15.4%	15.1%
COc1ccc(N(CC(=O)NCCSc2ccccn2)S(=O)(=O)c2ccccc2)cc1OC	-12.8%	-13.6%	29.4	-9.9%	?
CCCCCNCC(=O)Nc1cccc(C(=O)Nc2cccc(C(F)(F)F)c2)c1	?	20.6µM*	-100.9*	16.4µM*	?
Clc1ccc(CN2CCCCCC2)cc1	0.1%	8.0%	-0.9	25.8%	-3.4%
Cc1sc2ncnc(N=Nc3c(O)[nH]c4ccccc34)c2c1C	-7.7%	8.1%	32.3	2.0%	23.1µM*
O=C(NCc1ccco1)c1cccc2c1C(=O)c1ccc(/C=C/c3ccccc3)cc1S2(=O)=O	?	?	1.0	?	23.1µM*
CCc1cccc2c(C(O)c3c[nH]c4ccccc34)c[nH]c12 (configuration not stated)	4.47µM*	.	.	.	11.2µM*
CC(C)(C)NC(=O)CN(Cc1cccs1)C(=O)C1COc2ccccc2O1 (configuration not stated)	-25.5%	-1.4%	-9.0	13.9%	-24.2%
Oc1ccc(-c2csc(Nc3ccccn3)n2)cc1O	5.17µM*	-21.4%	?	-22.6%	2.59µM*
CCN(C(=O)/C=C/c1ccc2c(c1)OCO2)c1ccccc1	?	21.1%	-3.9	16.0%	?
COc1cccc(Cn2c(=O)c(-c3ccc(Cl)cc3)nc3cnc(N4CCNCC4)nc32)c1	5.8µM*	.	.	.	5.8µM*
COc1ccc(OC)c(S(=O)(=O)Nc2ccc(O)c3ccccc23)c1	2.06µM*	23.1µM*	159.6	?	3.26µM*
Cc1ccc(C)c(N2CCN(c3ccncc3N)CC2)c1	18.4µM*	-9.6%	-3.3	-4.6%	13µM*
CC(=O)Nc1cc(C(=O)N2CCCC(C)C2)cc2ncn(CCc3ccccn3)c12 (configuration not stated)	3.6%[9.04 µM]	.	.	.	-19.0%
